Data reported in PubChem BioAssay.

Test: compound effects on multiple myeloma cell viability – MM1S, calcein-AM fluorescence, 48 h, basal, profiling panel (AID 1165); further: test concentration not given here
Conditions: higher = more signal

| Structure (SMILES) | z-score |
| --- | --- |
| Cc1cc(C)c(C(O)C2C=CC3C(=O)N(c4ccccc4)C(=O)C3N2Nc2ccccc2)c(C)c1 (stereo unspecified) | 0.541 |
| O=C1O[C@H](c2ccccc2)[C@H](c2ccccc2)N2[C@H]1[C@@H](C(=O)N1CCN(c3ncccn3)CC1)[C@]1(C(=O)Nc3ccc(C#CCCO)cc31)[C@H]2c1ccc(OCCO)cc1 | -1.04 |
| O=C1CSC(c2cccc([N+](=O)[O-])c2)N1c1ccccc1 (stereo unspecified) | 1.31 |
| COC(=O)C(CC#Cc1ccc2c(c1)[C@]1(C(=O)N2)[C@H](c2ccc(O)cc2)N2[C@H](c3ccccc3)[C@H](c3ccccc3)OC(=O)[C@H]2[C@@H]1C(=O)O)C(=O)OC | 0.226 |
| COCCCNC(=O)[C@@]1(Cc2ccccc2I)c2ccccc2C(=O)N(Cc2ccccc2Cl)[C@H]1c1ccc(CO)cc1 | -0.36 |
| COC(=O)[C@]1(Cc2ccccc2CN=[N+]=[N-])N=C(c2ccc(OCCCO)cc2)O[C@@H]1c1ccccc1 | -3.58 |
| CN(C)CCCCCCNC(=O)[C@@H]1C[C@@H]2C(=O)NCC(=O)N2[C@@H]1c1ccc(O)cc1 | -0.539 |
| COC(=O)c1ccc(OC)c(/C=C\CC(CCc2ccccc2)OC(=O)c2ccncc2)c1 (stereo unspecified) | -2.19 |
| CCOC(=O)C[C@H]1[C@H](OC(=O)Cc2ccc3c(c2)OCO3)[C@@H](NC(=O)c2ccccc2)c2cc(OCCCO)ccc2N1C(=O)c1ccc2ccccc2n1 | -0.198 |
| CCCNC(=O)[C@@]1(Sc2ccc(C)cc2)CC(=O)N(Cc2ccccc2)[C@@H]1c1ccc(CO)cc1I | -2.18 |
| CC1(C)[C@@H]2CC(C(O)C3C=CC4C(=O)N(c5ccccc5)C(=O)C4N3Nc3ccccc3F)=C[C@@H]1C2 (stereo partly specified) | 0.848 |
